Reference: PubChem BioAssay
Unmarked numbers belong to inactive results.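 The calls were made as follows: active = differentiation response of at least 50%, scaled between solvent and reference control, from cells with both markers; inactive = the rest.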

Experiment: AML differentiation inducers, ER-HoxA9 marrow cells – cell-based, GFP/MAC1 double positive, flow cytometry, validation set, primary screen (AID 588685);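 also: compound exposure lasts four days before antibody staining and flow analysis; 0% = DMSO wells and 100% = 5 µM fulvestrant positive control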
Settings: hits give high values
Compound `CCC(COC(=O)c1cc(OC)c(OC)c(OC)c1)(c1ccccc1)N(C)C` (centres undefined) has a differentiation response of -3.02%. Work on `Nc1ccc([As](=O)(O)O)cc1` yielded a differentiation response of -0.2%. `CCCC(C)(COC(N)=O)COC(=O)NC(C)C` (centres undefined) showed a differentiation response of 44.3%. Compound `c1cnc2c(c1)ccc1ncccc12` has a differentiation response of -17.8%. Compound `NCCc1ccc(O)cc1` has a differentiation response of -11.9%. Work on `C[C@]12CC[C@@H]3c4ccc(O)c(O)c4CC[C@H]3[C@@H]1CC[C@@H]2O` yielded a differentiation response of 3.03%. In the case of `CC(CCc1ccccc1)NC(C)C(O)c1ccc(O)cc1` (centres undefined), the differentiation response is reported as -16.4%. Work on `Clc1ccc(COC(Cn2ccnc2)c2ccc(Cl)cc2Cl)c(Cl)c1` (centres undefined) yielded a differentiation response of -1.05%. `CC12CN3CC(c4ccccc4)(CN(C1)C31CCCCC1)C2=O` showed a differentiation response of 13.6%. Compound `c1ccc2c(c1)OCC(C1=NCCN1)O2` (centres undefined) has a differentiation response of -19.6%. Work on `COc1cc(/C=C2\C(=O)NC(=O)N(c3ccccc3)C2=O)c([N+](=O)[O-])cc1OC` yielded a differentiation response of -8.96%. `CC12CCC3C(CC=C4CC5(CCC43C)OCCO5)C1CCC2=O` (centres undefined) showed a differentiation response of -4.09%. In the case of `COc1ccc2c3c([nH]c2c1)C(C)=NCC3`, the differentiation response is reported as 20.8%. In the case of `CCCC(=O)OCC[N+](C)(C)C`, the differentiation response is reported as 2.46%. `C[C@]12CCC(=O)C=C1CC[C@@H]1[C@@H]2C(=O)C[C@]2(C)C(=O)CC[C@@H]12` gave a differentiation response of 5.85%. `Cc1nc2ccccc2c(=O)n1-c1ccc(C(=O)O)cc1` showed a differentiation response of -8.96%. For `Cc1c2ccncc2c(C)c2c1[nH]c1ccccc12`, the differentiation response was 18%. With `CC/C(=C\C=C\[C@@H]1C=C[C@@H]2CCC[C@H]2[C@@H]1C(=O)c1ccc[nH]1)[C@@H]1O[C@@H]([C@@H](C)C(=O)O)CC[C@@H]1C` the differentiation response was -4%. Work on `C[C@]12CCC(=O)C(O)=C1CC[C@@H]1[C@@H]2CC[C@]2(C)C(=O)CC[C@@H]12` yielded a differentiation response of 3.28%. `CN1[C@@H]2CC[C@H]1CC(OC(=O)C1C=Nc3ccccc31)C2` (some centres undefined) showed a differentiation response of -3.43%. For `O=C1CSC2N1CCNC21CCCCC1` (centres undefined), the differentiation response was 28.6%. Compound `C[C@H]1CCCC(=O)CCCCCc2cc(O)cc(O)c2C(=O)O1` has a differentiation response of 5.85%. In the case of `CC(=O)Nc1cc([As](=O)(O)O)ccc1O`, the differentiation response is reported as -0.06%. Compound `NCC(O)c1ccc(O)cc1` (centres undefined) has a differentiation response of 2.46%.
